From PubChem BioAssay (NCI)
Several values for one entry are separate records, joined by “and”; a condition that tells them apart may be missing. Identical values can stand only once. This is part of a sample that, as a whole, favours compounds with a hit. Of some 83,000 tested, about 20% had one in any assay.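 Negative percent growth values reflect cell death: -40 means 40% of the cells present at the start died, and -100 means all died.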 Unmarked numbers belong to inactive results. Activity calls are given as the source filed them. How the source made its calls: active means growth percent below 10; inactive means the rest.

System: MDA-MB-468 breast
Test: NCI-60 one-dose screen, 48 h (100 = growth as untreated, 0 = no growth, -100 = all killed)
Conditions: 10 µM unless noted

Row | Structure (SMILES) | growth
1 | O=C(NNc1ccccc1)OCc1ccccc1 | 108%
2 | CCOC(=O)c1ccc2c(c1)nc(/C=C/c1ccc(Cl)cc1)n2-c1cc(C(C)(C)C)[nH]n1 | 58.8%
3 | OCCNCCCOc1ccc2ncnc(Nc3ccc(Oc4cccc(C(F)(F)F)c4)c(Cl)c3)c2c1 | -64.6% (active)
4 | CCOC(=O)C1=C(C)NC(=O)NC1c1cc(=O)oc2ccc(C)cc12 (centres undefined) | 106%
5 | CC(=O)Nc1cc(C)ccc1C | 76%
6 | CCN(CCNS(C)(=O)=O)c1ccc(N)c(C)c1 | 56.5% and 69.7%
7 | CCCCCc1ccc(C)cc1OC(=O)CCl | 110%
8 | O=C(Nc1ccc(Br)cc1F)c1cc(Cl)ccc1O | -14.5% (active)
9 | O=C1OC(C(Cl)(Cl)Cl)OC1C(Cl)(Cl)Cl (centres undefined) | 109%
10 | OCC(O)COc1ccc(Cl)cc1Cl (centres undefined) | 111%
11 | N#Cc1cc(-c2nc3ccccc3s2)c(=O)n(NS(=O)(=O)c2ccc(Cl)cc2)c1N | 99.6%
12 | COc1cc(C(=O)Nc2cc(OC)c3ccn(C)c3c2)cc2c1C[C@]1(C)CC[C@@H](O)C(C)(C)[C@H]1O2 | 8.94% (active)
13 | O=C1/C(=C/c2cccs2)CCC/C1=C\c1cccs1 | -45.5% (active)
14 | CCN(CC)CCC(CNc1ccnc2cc(Cl)ccc12)c1ccc(Cl)cc1 (centres undefined) | -86.6% (active)
15 | C#CCOc1cccc(-c2ncnc3cc(NC(=O)C=C)ccc23)c1 | -8.85% (active)
16 | COc1ccc(C(=O)C2CC2c2ccc(Cl)cc2)cc1 (centres undefined) | 98.3%
17 | O=C1c2ccccc2-c2nccc3cc(Cl)nc1c23 | -87.2% (active)
18 | O=S(=O)(NCCCNc1nccc(-c2c(-c3ccccc3)nc3occn23)n1)c1ccc(Cl)cc1 | 67.1%
19 | CCN1CCN(Cc2ccc(NC(=O)Nc3ccc(-n4ccc5c(NC(=O)c6ccccc6)nccc54)cc3)cc2C(F)(F)F)CC1 | 60.1%
20 | COc1cc(C2C3CC4CCCC[C@H]4N3[C@@]3(C(=O)Nc4cc(Cl)ccc43)C2C(=O)c2nc3ccccc3[nH]2)cc(OC)c1OC (some centres undefined) | 52.8%

Row | Structure (SMILES) | growth
21 | COC(=O)N[C@H]1CCc2c(Cl)c(OC)c(OC)c(OC)c2-c2ccc(SC)c(=O)cc21 | -18.8% (active)
22 | Nc1cc(C(=O)NC[C@H]2CN(c3ccc(N4CCC(C(=O)O)CC4)cc3)C(=O)O2)ccc1Cl | 99.4%
23 | COc1cc2oc(-c3cccc(C(=O)Nc4ccc(Br)cc4)c3)cc(=O)c2c(OC)c1OC | 64.3%
24 | O=C(Nc1ccc(-n2ccc3c(NC(=O)c4ccccc4)ncnc32)cc1)c1cccc(C(F)(F)F)c1 | 58.6%
25 | CC(O)CN(CCO)CCN(CCO)CC(C)O (centres undefined) | 94.8%
26 | COc1ccc(/C=N/NC(=O)c2cccc3cc[nH]c23)cc1O | 11.3%
27 | CC(C)N(C(=O)c1ccccc1)C(C)C | 86.2%
28 | COCCOc1ccc(-c2csc(NC(C)=O)n2)cc1NS(=O)(=O)c1cccc2c(N(C)C)cccc12 | 90.3%
29 | O=C1Nc2ccccc2/C1=C/C(=O)c1ccc(N2CCCCC2)cc1 | 80%
30 | CCOC(=O)/C=C/c1ccc([N+](=O)[O-])o1 | 53.6%
31 | O=C(NCCCNc1cc(-c2cn(-c3ccccc3)nc2-c2cccc(O)c2)ccn1)Nc1ccc(F)cc1 | -19.4% (active)
32 | C=C[C@@H]1C[C@@H]2Cc3cc(Cl)ccc3N1O2 | 95.1%
33 | Cc1nc2ccc(Cl)cn2c1-c1nnc(SCc2ccc([N+](=O)[O-])cc2)o1 | 48.9%
34 | CC(C)n1nc(C#Cc2cccc3cc(-c4cccc(C(F)(F)F)c4)ncc23)c2c(N)ncnc21 | 98.3%
35 | CC(=O)Nc1ccc(-c2ccc3c(c2)NC(=O)/C3=C\c2ccc[nH]2)cc1 | -7.08% (active)
36 | NC(=O)n1c(=O)n(-c2cccc(C(F)(F)F)c2)c(=O)c2cc(-c3ccc(F)cc3F)ccc21 | -8.88% (active)
37 | CC(C)OCCCNCC(=O)Nc1ccc(S(=O)(=O)c2ccc(NC(=O)CNCCCOC(C)C)cc2)cc1 | 92.7%
38 | C#C[C@]1(O)CC[C@H]2[C@@H]3CC=C4c5sc(N=C(N)N)nc5CC[C@]4(C)[C@H]3CC[C@@]21C | -31.7% (active)
39 | COc1ccc2c(C3=C(c4c[nH]c5ccccc45)C(=O)N(O)C3=O)coc2c1 | 88.6%
